Results taken from PubChem BioAssay.
For some assays here: Potency and affinity values are given separately. The source made the active and inactive calls. A call without a number means that no potency is given here. Unless noted, no rule for the calls is given here.

What was measured:
[1] = antimalarial activity against Dd2 strain (AID 2302;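 active = growth inhibition above 50% at the single 2 µM test dose, taken to imply half-maximal potency below 2 µM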); conditions: P. falciparum Dd2 in RBCs, LDH growth readout, 72 h; at 2 µM; stronger effect = higher value
[2] = human hepatoma cell viability loss – ATP luminescence, cytotoxicity control for P. falciparum antimalarial project, primary screen (AID 2303;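 active = inhibition above 50%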); conditions: HepG2 viability, 24-48 h, at 10 µM, stronger effect = higher value
[3] = molecular target: L-lactate dehydrogenase (Plasmodium falciparum (isolate CDC / Honduras)) (UniProt Q27743); test: PfLDH activity inhibition – cell lysate, 3D7 strain, counter-screen for P. falciparum growth inhibition project (AID 2304); conditions: P. falciparum 3D7 crude extract, LDH APAD/NBT absorbance; at 2 µM; stronger effect = higher value
[4] = inhibition of 3D7 malaria parasite growth – strain 3D7 (AID 2306); conditions: P. falciparum 3D7 erythrocytic growth, LDH absorbance, 72 h; at 2 µM; stronger effect = higher value
[5] = molecular target: Calcium-dependent protein kinase 1 (Plasmodium falciparum (isolate 3D7)) (UniProt P62344); test: PfCDPK1 kinase inhibitors, biochemical, TCAMS library (AID 1159585; cut-off not given, nearly all actives have IC50 up to about 0.98 µM;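 also: inhibitors leave more ATP so luminescence rises with inhibition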); conditions: recombinant PfCDPK1, Kinase-Glo ATP depletion luminescence
[6] = molecular target: Plasmodium falciparum protein kinase 6 (PK6, PF3D7_1337100) (UniProt Q8IDW1); test: PfPK6 kinase inhibitors, biochemical, TCAMS library (AID 1159586); conditions: recombinant PfPK6, Kinase-Glo ATP depletion luminescence
[7] = molecular target: Protein kinase 7 (PK7), Plasmodium falciparum 3D7 (PF3D7_0213400) (UniProt Q7YTF7); test: inhibition of Plasmodium PK7 catalytic activity – biochemical, TCAMS antimalarial set, Kinase-Glo luminescence (AID 1159587); conditions: recombinant PfPK7, Kinase-Glo ATP depletion luminescence
[8] = molecular target: Calcium-dependent protein kinase 4 (Plasmodium falciparum (isolate 3D7)) (UniProt Q8IBS5); test: PfCDPK4 kinase inhibitors, biochemical, TCAMS library (AID 1159588; cut-off not given, nearly all actives have IC50 up to about 0.91 µM); conditions: recombinant PfCDPK4, Kinase-Glo ATP depletion luminescence
Chain of Calcium-dependent protein kinase 4 (Plasmodium falciparum (isolate 3D7)) (Q8IBS5 whole entry, looked up): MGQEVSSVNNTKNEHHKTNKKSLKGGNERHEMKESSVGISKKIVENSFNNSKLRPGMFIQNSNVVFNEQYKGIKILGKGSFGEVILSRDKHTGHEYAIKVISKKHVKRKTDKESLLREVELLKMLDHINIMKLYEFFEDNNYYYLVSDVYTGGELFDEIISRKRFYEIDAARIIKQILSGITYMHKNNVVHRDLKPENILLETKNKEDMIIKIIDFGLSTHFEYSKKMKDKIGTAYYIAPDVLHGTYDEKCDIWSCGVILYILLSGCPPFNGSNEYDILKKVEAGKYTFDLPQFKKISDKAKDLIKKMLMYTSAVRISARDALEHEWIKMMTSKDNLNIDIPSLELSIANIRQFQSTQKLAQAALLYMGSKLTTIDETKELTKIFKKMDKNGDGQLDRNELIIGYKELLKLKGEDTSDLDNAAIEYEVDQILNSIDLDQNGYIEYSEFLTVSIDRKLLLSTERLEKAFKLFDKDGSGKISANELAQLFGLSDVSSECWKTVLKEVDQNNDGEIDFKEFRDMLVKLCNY

Chain of Calcium-dependent protein kinase 1 (Plasmodium falciparum (isolate 3D7)) (P62344 whole entry, looked up): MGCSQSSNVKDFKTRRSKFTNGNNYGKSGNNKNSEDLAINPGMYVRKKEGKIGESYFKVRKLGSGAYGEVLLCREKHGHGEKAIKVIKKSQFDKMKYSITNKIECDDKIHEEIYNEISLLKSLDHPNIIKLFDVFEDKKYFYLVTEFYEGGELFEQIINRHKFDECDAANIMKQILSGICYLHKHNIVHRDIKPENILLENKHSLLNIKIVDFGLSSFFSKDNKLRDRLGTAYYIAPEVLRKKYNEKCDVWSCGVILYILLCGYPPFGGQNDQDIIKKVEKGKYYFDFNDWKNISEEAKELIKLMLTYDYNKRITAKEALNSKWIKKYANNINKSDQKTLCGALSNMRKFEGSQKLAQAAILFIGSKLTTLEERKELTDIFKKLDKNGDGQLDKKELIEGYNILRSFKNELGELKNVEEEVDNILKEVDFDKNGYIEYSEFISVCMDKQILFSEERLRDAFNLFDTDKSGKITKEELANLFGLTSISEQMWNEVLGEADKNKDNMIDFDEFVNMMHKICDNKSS
Chain of Protein kinase 7 (PK7), Plasmodium falciparum 3D7 (PF3D7_0213400) (Q7YTF7 1-343): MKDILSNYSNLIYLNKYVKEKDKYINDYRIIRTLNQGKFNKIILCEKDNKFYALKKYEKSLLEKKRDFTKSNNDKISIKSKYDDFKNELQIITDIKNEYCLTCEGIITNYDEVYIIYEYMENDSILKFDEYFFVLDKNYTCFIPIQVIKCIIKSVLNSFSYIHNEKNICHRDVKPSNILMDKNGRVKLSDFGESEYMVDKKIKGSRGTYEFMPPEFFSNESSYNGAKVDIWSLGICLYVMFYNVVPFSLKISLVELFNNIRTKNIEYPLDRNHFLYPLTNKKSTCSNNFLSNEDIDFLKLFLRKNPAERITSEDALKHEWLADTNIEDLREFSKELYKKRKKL
Chain of L-lactate dehydrogenase (Plasmodium falciparum (isolate CDC / Honduras)) (Q27743 whole entry, looked up): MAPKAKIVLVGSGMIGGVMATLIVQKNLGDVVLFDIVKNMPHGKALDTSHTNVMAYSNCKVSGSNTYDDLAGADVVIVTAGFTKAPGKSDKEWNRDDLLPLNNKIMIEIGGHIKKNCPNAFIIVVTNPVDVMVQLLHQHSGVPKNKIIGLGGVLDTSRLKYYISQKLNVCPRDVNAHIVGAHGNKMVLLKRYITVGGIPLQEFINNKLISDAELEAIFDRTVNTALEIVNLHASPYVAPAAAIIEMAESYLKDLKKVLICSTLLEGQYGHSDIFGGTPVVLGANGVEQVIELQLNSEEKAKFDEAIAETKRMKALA
Chain of Plasmodium falciparum protein kinase 6 (PK6, PF3D7_1337100) (Q8IDW1 1-305): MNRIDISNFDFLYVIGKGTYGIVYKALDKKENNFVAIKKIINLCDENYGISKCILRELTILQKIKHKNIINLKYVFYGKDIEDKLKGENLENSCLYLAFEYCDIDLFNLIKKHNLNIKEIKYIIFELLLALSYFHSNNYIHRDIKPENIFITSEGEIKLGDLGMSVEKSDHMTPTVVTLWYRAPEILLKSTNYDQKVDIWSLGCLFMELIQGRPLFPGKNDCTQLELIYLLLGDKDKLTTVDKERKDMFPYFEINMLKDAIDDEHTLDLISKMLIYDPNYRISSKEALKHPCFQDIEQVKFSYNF

| Compound | growth inhibition [1] | inhibition [2] | inhibition [3] | growth inhibition [4] | outcome [5] | outcome [6] | outcome [7] | outcome [8] |
| --- | --- | --- | --- | --- | --- | --- | --- | --- |
| COc1ccc2nccc([C@@H](O)CN3CCC(NC(=O)c4cc5c(F)cc(F)cc5[nH]4)CC3)c2c1 | 98% (active) | 33% (inactive) | -1% (inactive) | 101% (active) | inactive | inactive | inactive | inactive |
| CN1CCC(N(Cc2ccc(-c3ccc(Cl)cc3)cc2)C(=O)Cn2c(CCc3cccc(F)c3F)cc(=O)c3ccccc32)CC1 | 88% (active) | 93% (active) | -3% (inactive) | 97% (active) | inactive | inactive | inactive | inactive |
| O=C(Nc1ccc2nccc(N3CCN4CCC[C@H]4C3)c2c1)c1ccc(Cl)c(Cl)c1 | 98% (active) | 18% (inactive) | -8% (inactive) | 101% (active) | inactive | inactive | inactive | inactive |
| COc1ccc2nccc([C@@H](O)CN3CCC(NCc4cc5ccccc5[nH]4)CC3)c2c1 | 41% (inactive) | 75% (active) | 4% (inactive) | 92% (active) | inactive | inactive | inactive | inactive |
